Assay in all cases: DAPPL (digital affinity profiling via proximity ligation, sequencing); 10 mM Tris-HCl pH 7.5, 50 mM NaCl, 1 mM DTT, 4% glycerol, room temperature, 30 min; GST-TFs on glutathione beads, 16-mer random dsDNA library, 0.1% formaldehyde crosslink after washing; high values mean tight binding
In assay [1] the target is T1, FLI1 (Homo sapiens, UniProt Q01543 1-452).
T1 sequence: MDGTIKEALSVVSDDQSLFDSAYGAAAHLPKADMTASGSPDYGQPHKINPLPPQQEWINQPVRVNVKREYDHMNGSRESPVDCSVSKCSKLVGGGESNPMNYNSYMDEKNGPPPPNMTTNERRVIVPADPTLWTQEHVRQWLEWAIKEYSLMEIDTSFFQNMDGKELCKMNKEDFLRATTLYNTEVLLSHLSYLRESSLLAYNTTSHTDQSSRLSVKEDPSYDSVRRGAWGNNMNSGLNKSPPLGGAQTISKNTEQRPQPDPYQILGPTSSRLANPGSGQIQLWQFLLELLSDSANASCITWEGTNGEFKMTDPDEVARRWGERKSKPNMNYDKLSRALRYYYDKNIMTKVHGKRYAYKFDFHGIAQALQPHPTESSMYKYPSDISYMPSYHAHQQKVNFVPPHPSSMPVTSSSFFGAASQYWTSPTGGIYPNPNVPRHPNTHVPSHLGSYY
The following applies: protein: recombinant; tags: N-terminal GST; dsDNA, one strand shown. The gist of the method: (§1)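 Pools of DNA-barcoded human transcription factors, expressed in yeast as GST fusions on glutathione beads and combined with a tag-only sample, were incubated with 200 nmole of a 16-mer random double-stranded DNA library. Incubation took 30 min at room temperature in Tris/NaCl/DTT/glycerol buffer and was followed by washing, 0.1% formaldehyde crosslinking, proximity ligation (BsaI/T4 ligase, 1 h, 37 °C), PCR amplification and sequencing on an Illumina NextSeq500. Binding signal is the ratio of a hexamer's read frequency for a factor to its frequency for the tag-only sample.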

For assay [2], the target named is T2, ELK1 (Homo sapiens, UniProt P19419 1-428).
T2 sequence: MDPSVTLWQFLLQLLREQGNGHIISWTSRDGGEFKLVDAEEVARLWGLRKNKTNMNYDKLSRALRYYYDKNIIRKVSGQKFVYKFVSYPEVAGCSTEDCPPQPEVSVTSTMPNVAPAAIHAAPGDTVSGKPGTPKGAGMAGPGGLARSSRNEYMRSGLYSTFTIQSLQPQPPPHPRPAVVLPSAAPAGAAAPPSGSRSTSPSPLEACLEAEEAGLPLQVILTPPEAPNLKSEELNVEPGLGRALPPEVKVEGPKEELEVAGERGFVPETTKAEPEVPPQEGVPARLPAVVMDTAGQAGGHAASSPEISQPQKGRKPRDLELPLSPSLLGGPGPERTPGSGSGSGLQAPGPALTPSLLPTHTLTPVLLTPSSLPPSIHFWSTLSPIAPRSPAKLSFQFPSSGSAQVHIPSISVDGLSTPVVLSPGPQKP
The conditions noted are these: protein: recombinant; tags: N-terminal GST; dsDNA, one strand shown. The gist of the method: as §1

The target in assay [3] is T3, GABPA (Homo sapiens, UniProt Q06546 1-454).
T3 sequence: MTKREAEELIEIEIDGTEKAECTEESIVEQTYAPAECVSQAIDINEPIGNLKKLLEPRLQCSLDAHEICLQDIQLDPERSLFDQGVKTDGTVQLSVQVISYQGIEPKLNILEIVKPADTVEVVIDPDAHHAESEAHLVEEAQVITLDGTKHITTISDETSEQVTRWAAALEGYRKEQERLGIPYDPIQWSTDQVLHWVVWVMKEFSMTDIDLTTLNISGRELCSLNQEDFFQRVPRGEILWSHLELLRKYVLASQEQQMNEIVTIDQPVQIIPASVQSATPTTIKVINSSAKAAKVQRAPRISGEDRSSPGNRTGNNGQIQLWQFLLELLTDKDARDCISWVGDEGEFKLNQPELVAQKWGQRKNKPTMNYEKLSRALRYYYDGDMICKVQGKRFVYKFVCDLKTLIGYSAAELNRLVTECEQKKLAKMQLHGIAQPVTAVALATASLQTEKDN
The conditions noted are these: protein: recombinant; tags: N-terminal GST; dsDNA, one strand shown. The gist of the method:
as §1

The target of assay [4] is T4, ERG (Homo sapiens, UniProt P11308 1-479).
T4 sequence: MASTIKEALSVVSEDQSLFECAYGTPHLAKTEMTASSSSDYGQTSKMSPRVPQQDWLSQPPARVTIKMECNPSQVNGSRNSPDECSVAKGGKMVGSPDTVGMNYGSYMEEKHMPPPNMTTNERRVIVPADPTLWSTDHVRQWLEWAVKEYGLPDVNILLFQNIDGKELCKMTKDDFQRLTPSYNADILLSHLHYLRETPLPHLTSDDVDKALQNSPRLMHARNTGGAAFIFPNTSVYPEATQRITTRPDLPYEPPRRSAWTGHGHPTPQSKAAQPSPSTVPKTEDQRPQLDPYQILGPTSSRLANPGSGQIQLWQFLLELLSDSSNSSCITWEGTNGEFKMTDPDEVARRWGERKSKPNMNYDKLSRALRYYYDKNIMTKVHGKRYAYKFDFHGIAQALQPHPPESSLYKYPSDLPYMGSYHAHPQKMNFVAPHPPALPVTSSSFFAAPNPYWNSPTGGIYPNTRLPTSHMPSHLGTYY
The following applies: protein: recombinant; tags: N-terminal GST; dsDNA, one strand shown. The gist of the method:
as §1

Assay [5] concerns the target ELF1 (Homo sapiens, UniProt P32519 1-619). The following applies: protein: recombinant; tags: N-terminal GST; dsDNA, one strand shown. Put shortly:
as §1

Assay [6] has as its target T5, EHF (Homo sapiens, UniProt Q9NZC4 1-300).
T5 sequence: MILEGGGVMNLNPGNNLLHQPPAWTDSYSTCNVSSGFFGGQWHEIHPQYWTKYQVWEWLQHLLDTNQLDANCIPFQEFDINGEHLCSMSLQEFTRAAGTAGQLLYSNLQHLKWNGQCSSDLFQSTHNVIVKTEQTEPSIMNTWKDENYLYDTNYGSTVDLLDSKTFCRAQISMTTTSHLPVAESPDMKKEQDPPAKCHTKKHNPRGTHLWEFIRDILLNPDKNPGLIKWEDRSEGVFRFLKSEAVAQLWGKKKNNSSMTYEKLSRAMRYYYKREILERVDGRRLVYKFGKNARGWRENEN
The following applies: protein: recombinant; tags: N-terminal GST; dsDNA, one strand shown. Put shortly: as §1

Assay [7] addresses SPI1 (Homo sapiens, UniProt P17947 1-270). The following applies: protein: recombinant; tags: N-terminal GST; dsDNA, one strand shown. The gist of the method: as §1
Assay [8] addresses SPIB (Homo sapiens, UniProt Q01892 1-262). The following applies: protein: recombinant; tags: N-terminal GST; dsDNA, one strand shown. Put shortly:
as §1

The target of assay [9] is T6, ELK3 (Homo sapiens, UniProt P41970 1-407).
T6 sequence: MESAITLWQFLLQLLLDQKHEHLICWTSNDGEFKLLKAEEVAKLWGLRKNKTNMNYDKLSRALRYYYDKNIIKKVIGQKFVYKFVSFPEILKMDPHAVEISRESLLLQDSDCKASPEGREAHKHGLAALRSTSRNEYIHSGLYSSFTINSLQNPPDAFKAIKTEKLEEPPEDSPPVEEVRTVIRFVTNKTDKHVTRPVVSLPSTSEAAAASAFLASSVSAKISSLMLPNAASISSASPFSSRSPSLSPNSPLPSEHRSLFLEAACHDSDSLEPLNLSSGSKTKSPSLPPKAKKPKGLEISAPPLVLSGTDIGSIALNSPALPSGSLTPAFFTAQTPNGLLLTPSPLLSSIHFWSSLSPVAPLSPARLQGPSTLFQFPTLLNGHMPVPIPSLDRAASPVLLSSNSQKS
The following applies: protein: recombinant; tags: N-terminal GST; dsDNA, one strand shown. Put shortly:
as §1

Assay [10] deals with T7, FEV (Homo sapiens, UniProt Q99581 1-238).
T7 sequence: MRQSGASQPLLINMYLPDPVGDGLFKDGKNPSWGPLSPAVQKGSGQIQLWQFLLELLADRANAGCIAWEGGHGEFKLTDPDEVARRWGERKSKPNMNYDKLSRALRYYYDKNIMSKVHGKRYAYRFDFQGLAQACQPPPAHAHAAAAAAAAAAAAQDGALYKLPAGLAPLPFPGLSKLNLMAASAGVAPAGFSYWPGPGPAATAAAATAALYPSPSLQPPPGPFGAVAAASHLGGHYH
The following applies: protein: recombinant; tags: N-terminal GST; dsDNA, one strand shown. The gist of the method: as §1

Assay [11] deals with ETV5 (Homo sapiens, UniProt P41161 1-510). The conditions noted are these: protein: recombinant; tags: N-terminal GST; dsDNA, one strand shown. Put shortly:
as §1

Assay [12] deals with HSF1 (Homo sapiens, UniProt Q00613 1-529). The following applies: protein: recombinant; tags: N-terminal GST; chain copies: 3; dsDNA, one strand shown. Put shortly: as §1
The target in assay [13] is T8, SPIC (Homo sapiens, UniProt Q8N5J4 1-248).
T8 sequence: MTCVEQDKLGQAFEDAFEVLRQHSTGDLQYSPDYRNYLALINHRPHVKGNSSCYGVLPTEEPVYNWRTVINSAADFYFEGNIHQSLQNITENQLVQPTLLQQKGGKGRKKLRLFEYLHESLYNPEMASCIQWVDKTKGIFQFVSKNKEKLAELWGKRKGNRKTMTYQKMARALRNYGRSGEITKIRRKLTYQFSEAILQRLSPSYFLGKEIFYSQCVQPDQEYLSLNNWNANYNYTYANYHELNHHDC
The following applies: protein: recombinant; tags: N-terminal GST; dsDNA, one strand shown. Put shortly: as §1

For assay [14], the target named is ELF4 (Homo sapiens, UniProt Q99607 1-663). The conditions noted are these: protein: recombinant; tags: N-terminal GST; dsDNA, one strand shown. The gist of the method:
as §1

Assay [15] deals with T9, ELK4 (Homo sapiens, UniProt P28324-2 1-405).
T9 sequence: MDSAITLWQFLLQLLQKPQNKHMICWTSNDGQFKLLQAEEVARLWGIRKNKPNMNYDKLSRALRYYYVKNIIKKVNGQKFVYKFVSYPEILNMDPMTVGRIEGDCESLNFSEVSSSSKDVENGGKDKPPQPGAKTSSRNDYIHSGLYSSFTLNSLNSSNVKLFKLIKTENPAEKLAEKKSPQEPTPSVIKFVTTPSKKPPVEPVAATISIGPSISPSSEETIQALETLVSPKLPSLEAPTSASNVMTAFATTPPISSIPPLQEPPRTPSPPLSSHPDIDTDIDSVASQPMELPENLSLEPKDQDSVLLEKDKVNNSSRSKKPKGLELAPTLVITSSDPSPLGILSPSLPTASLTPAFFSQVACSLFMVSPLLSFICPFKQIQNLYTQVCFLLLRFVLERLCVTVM
The following applies: protein: recombinant; tags: N-terminal GST; dsDNA, one strand shown. The gist of the method:
as §1

The target in assay [16] is T10, ETV2 (Homo sapiens, UniProt O00321 1-342).
T10 sequence: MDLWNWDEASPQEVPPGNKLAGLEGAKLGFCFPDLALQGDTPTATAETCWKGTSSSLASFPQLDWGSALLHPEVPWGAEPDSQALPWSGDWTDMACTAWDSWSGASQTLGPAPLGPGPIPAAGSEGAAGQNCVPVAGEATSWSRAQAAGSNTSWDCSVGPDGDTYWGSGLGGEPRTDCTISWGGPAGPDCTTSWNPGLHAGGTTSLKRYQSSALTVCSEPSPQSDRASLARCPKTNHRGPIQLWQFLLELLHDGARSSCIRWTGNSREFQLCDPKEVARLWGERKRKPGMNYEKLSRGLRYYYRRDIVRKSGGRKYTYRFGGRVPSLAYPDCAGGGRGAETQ
The following applies: protein: recombinant; tags: N-terminal GST; dsDNA, one strand shown. Put shortly:
as §1

The target in assay [17] is T11, ELF3 (Homo sapiens, UniProt P78545 1-371).
T11 sequence: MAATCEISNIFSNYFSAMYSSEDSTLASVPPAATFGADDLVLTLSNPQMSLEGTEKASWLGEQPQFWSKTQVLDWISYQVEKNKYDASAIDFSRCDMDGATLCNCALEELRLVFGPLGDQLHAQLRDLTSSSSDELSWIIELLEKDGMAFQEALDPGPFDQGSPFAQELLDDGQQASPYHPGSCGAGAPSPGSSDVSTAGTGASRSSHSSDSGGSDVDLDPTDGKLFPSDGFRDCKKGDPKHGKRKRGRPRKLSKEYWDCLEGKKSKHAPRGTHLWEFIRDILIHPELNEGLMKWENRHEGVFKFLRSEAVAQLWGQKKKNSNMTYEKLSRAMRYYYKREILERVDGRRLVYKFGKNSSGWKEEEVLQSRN
The following applies: protein: recombinant; tags: N-terminal GST; dsDNA, one strand shown. Put shortly:
as §1

The target in assay [18] is ETV1 (Homo sapiens, UniProt P50549 1-477). The following applies: protein: recombinant; tags: N-terminal GST; dsDNA, one strand shown. Put shortly: as §1

Our source for the binding signal values is paper PMC7862700, “An all-to-all approach to the identification of sequence-specific readers for epigenetic DNA modifications on cytosine”.

ETV1, sequence (P50549 whole entry): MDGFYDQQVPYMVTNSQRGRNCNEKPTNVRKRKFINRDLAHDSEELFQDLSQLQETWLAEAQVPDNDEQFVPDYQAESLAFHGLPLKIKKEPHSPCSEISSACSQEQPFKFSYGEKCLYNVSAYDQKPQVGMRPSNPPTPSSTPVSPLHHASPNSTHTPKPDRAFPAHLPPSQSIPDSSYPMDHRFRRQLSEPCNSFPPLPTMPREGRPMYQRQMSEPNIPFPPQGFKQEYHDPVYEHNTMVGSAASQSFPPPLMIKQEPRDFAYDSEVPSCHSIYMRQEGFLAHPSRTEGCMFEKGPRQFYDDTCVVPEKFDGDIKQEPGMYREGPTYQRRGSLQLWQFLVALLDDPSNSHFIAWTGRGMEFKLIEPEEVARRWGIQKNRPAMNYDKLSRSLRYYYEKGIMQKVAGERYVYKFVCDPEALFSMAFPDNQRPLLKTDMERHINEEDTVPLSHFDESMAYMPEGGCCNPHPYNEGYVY
ELF1, sequence (P32519 whole entry): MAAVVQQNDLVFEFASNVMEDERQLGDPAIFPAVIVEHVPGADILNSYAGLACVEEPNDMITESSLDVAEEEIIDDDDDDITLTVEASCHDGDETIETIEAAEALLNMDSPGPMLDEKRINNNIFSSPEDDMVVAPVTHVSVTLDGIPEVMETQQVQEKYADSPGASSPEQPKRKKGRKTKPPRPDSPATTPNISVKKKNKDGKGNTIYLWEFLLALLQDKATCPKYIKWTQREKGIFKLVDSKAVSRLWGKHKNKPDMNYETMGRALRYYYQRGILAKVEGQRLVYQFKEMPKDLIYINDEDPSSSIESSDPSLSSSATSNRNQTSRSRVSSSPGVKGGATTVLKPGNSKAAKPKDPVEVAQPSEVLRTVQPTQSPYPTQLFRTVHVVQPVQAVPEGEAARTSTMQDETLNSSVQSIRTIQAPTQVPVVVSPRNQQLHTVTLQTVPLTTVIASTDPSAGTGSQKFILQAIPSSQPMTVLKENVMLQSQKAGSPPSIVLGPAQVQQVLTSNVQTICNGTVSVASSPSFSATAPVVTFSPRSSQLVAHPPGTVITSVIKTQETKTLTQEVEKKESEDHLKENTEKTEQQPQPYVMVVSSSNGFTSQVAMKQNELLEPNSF
ELF4, sequence (Q99607 whole entry): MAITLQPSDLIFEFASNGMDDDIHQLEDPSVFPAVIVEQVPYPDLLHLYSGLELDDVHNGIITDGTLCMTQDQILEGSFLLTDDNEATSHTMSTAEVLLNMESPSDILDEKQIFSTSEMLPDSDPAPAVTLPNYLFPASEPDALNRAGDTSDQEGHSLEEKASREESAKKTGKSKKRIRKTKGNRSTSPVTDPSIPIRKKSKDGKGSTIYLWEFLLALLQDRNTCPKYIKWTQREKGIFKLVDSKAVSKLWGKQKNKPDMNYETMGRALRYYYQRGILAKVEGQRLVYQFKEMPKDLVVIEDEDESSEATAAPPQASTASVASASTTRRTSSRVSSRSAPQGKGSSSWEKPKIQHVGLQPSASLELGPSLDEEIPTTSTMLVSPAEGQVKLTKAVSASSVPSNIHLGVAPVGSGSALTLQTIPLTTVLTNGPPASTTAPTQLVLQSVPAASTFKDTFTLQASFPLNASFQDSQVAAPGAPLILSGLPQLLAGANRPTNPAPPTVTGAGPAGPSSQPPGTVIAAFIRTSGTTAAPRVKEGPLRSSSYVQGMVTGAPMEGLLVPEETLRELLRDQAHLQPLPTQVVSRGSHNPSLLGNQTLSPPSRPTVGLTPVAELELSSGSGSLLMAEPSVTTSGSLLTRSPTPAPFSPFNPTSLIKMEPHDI
HSF1, sequence (Q00613 whole entry): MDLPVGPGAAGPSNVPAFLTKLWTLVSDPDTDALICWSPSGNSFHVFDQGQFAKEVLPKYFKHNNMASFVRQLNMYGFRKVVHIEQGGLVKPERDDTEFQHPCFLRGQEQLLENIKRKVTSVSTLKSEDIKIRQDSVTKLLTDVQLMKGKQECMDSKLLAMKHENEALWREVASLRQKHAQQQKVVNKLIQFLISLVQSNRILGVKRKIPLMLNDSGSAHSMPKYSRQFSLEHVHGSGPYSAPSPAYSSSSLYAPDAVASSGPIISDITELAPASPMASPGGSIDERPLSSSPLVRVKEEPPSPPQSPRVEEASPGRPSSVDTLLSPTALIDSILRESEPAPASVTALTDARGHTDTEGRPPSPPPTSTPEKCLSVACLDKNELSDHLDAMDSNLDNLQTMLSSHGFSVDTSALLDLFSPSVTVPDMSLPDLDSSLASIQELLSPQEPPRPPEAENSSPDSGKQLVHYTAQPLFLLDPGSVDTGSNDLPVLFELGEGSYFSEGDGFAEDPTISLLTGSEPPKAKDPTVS
SPIB, sequence (Q01892 whole entry): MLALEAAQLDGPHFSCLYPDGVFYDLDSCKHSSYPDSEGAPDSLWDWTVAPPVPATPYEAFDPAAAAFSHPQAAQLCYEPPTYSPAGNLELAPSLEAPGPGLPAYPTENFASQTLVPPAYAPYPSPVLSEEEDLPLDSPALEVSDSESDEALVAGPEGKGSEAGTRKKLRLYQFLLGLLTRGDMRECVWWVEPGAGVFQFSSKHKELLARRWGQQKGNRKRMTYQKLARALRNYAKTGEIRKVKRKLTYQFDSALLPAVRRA
ETV5, sequence (P41161 whole entry): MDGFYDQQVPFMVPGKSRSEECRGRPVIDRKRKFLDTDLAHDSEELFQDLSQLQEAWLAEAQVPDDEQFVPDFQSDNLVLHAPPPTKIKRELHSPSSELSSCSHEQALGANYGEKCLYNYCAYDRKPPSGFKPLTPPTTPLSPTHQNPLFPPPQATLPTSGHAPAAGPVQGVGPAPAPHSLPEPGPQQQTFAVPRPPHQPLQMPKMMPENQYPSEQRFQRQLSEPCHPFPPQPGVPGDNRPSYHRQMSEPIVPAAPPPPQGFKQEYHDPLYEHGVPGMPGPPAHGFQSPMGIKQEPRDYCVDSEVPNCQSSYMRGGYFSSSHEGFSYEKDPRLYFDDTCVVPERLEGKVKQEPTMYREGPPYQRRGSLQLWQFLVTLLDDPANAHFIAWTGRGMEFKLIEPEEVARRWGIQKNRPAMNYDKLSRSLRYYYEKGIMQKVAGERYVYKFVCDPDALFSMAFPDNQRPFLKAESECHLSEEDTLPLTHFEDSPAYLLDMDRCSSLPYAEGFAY

TGCCTG: the binding signal in [1] is 1.17 fold enrichment (6-mer frequency, TF over GST control); in [2], 1.27 fold enrichment (6-mer frequency, TF over GST control); in assay [3], 1.32 fold enrichment (6-mer frequency, TF over GST control); in assay [4], 1.32 fold enrichment (6-mer frequency, TF over GST control); in [5], 1.33 fold enrichment (6-mer frequency, TF over GST control); in assay [6], 1.36 fold enrichment (6-mer frequency, TF over GST control). Also, the binding signal in assay [7] was 1.26 fold enrichment (6-mer frequency, TF over GST control); in [8] it was 1.29 fold enrichment (6-mer frequency, TF over GST control); in assay [9] it was 1.59 fold enrichment (6-mer frequency, TF over GST control); in assay [10] it was 1.16 fold enrichment (6-mer frequency, TF over GST control); in [11], 1.37 fold enrichment (6-mer frequency, TF over GST control); in assay [12], 1.05 fold enrichment (6-mer frequency, TF over GST control). The binding signal in assay [13] was 1.32 fold enrichment (6-mer frequency, TF over GST control); in assay [14], 1.22 fold enrichment (6-mer frequency, TF over GST control); in [15], 1.25 fold enrichment (6-mer frequency, TF over GST control); in assay [16] it was 1.2 fold enrichment (6-mer frequency, TF over GST control); in [17], 1.05 fold enrichment (6-mer frequency, TF over GST control); in [18], 1.49 fold enrichment (6-mer frequency, TF over GST control).
